Measurements reported in the supplement of paper PMC6555819.

Key:
Assay in all cases: PBM binding z-score (relative to random genomic background probes); higher = stronger binding; sequences stand for … in GC…GCGATTGACAGCGTAGAATGAAGG
[1] = system: FXR:RXRa (NR concentration 270 nM, RXRa partner concentration 90 nM)
Procedure, shortened: (§1)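 Antibodies against each partner of ligand-free nuclear receptor dimers (one per run) detected binding on custom Agilent 4×180K protein-binding microarrays after 1 h incubation. The double-stranded probes had 34-nt variable regions carrying direct-repeat seeds, single-nucleotide variants, half-site ablations and random human genomic background sequences. Binding z-scores, from regression-normalized fluorescence, use the random background probes as reference.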

[2] = system: LXRa:RXRa (NR concentration 270 nM, RXRa partner concentration 90 nM)
Procedure, shortened: as §1

[3] = system: LXRa homodimer (NR concentration 270 nM)
Procedure, shortened: as §1

[4] = system: LXRb:RXRa (NR concentration 270 nM, RXRa partner concentration 90 nM)
Procedure, shortened: as §1

[5] = system: LXRb homodimer (NR concentration 270 nM)
Procedure, shortened: as §1

[6] = system: PPARa:RXRa (NR concentration 270 nM, RXRa partner concentration 90 nM)
Procedure, shortened: as §1

[7] = system: PPARg:RXRa (NR concentration 180 nM, RXRa partner concentration 90 nM)
Procedure, shortened: as §1

[8] = system: PPARg:RXRa 270nM:90nM, anti-RXR (NR concentration 270 nM, RXRa partner concentration 90 nM)
Procedure, shortened: as §1

[9] = system: PPARg:RXRa 30nM:10nM, anti-RXR (NR concentration 30 nM, RXRa partner concentration 10 nM)
Procedure, shortened: as §1

[10] = system: PPARg:RXRa 90nM:30nM, anti-RXR (NR concentration 90 nM, RXRa partner concentration 30 nM)
Procedure, shortened: as §1

[11] = system: PPARg:RXRa DBDmut IVT, anti-RXR (DBD mutation: RXRa K156A/R161A, NR concentration 270 nM, RXRa partner concentration 90 nM)
Procedure, shortened: as §1

[12] = system: PPARg:RXRa IVT, anti-PPARg (NR concentration 270 nM, RXRa partner concentration 90 nM)
Procedure, shortened: as §1

[13] = system: PPARg DBDmut IVT, anti-PPARg (DBD mutation: PPARg1 K132A/R137A, NR concentration 270 nM)
Procedure, shortened: as §1

[14] = system: PPARg homodimer (NR concentration 180 nM)
Procedure, shortened: as §1

[15] = system: PXR:RXRa (NR concentration 270 nM, RXRa partner concentration 90 nM)
Procedure, shortened: as §1

[16] = system: PXR homodimer (NR concentration 270 nM)
Procedure, shortened: as §1

[17] = system: RARa:RXR (NR concentration 270 nM, RXRa partner concentration 90 nM)
Procedure, shortened: as §1

[18] = system: RARa homodimer (NR concentration 270 nM)
Procedure, shortened: as §1

[19] = system: RARb:RXRa (NR concentration 270 nM, RXRa partner concentration 90 nM)
Procedure, shortened: as §1

Sequence | PBM binding z-score [1] | PBM binding z-score [2] | PBM binding z-score [3] | PBM binding z-score [4] | PBM binding z-score [5] | PBM binding z-score [6] | PBM binding z-score [7] | PBM binding z-score [8] | PBM binding z-score [9] | PBM binding z-score [10] | PBM binding z-score [11] | PBM binding z-score [12] | PBM binding z-score [13] | PBM binding z-score [14] | PBM binding z-score [15] | PBM binding z-score [16] | PBM binding z-score [17] | PBM binding z-score [18] | PBM binding z-score [19]
CGAACTAGGTCACCAGGACAGGGAAGAGGTTGGA | 4.04 | 2.49 | -0.0204 | 1.64 | -0.262 | 5.11 | 8.73 | 6.89 | 4.68 | 6.72 | 8.23 | 8.76 | 5.57 | 4.22 | 1.22 | 0.127 | 2.58 | 0.696 | 4.13
CGAACTAGGTCACCATGACAGTGAAGAGGTTGGA | 3.62 | 1.88 | -0.254 | 1.49 | 0.0449 | 4.95 | 8.32 | 6.55 | 4.64 | 6.23 | 7.11 | 8.4 | 1.33 | 1.97 | 1.4 | -0.124 | 2.42 | 0.707 | 4.23
ATATGTAGGTTATGGTCATTCAGAAAGTAGGGAA | 1.06 | 1.36 | 0.432 | 1.37 | 0.916 | 3.29 | 4.98 | 4.06 | 2.18 | 3.32 | 6.83 | 6.63 | 2 | 1.64 | 0.998 | 0.449 | 1.17 | 1.24 | 1.4
CTAACTAGGTCACCAGGACAGTGAAGAGGTTGGA | 4.07 | 2.77 | 0.482 | 1.74 | 0.0977 | 5.34 | 9.24 | 7.69 | 5.34 | 7.49 | 8.89 | 9.08 | -0.261 | 1.88 | 1.42 | 0.375 | 2.8 | 0.69 | 4.28
ATATTTAGGTTAGGGTCATTCAGAAAGTAGGGAA | 4.69 | 4.1 | 1.88 | 4.8 | 3.1 | 5.27 | 6.6 | 5.63 | 3.17 | 5.27 | 5.81 | 5.68 | 3.04 | 4.04 | 4.34 | 2.43 | 4.64 | 4.29 | 3.73
CGAACTAGGCCAAAGGACAGTGAAAGGCGACGTA | -0.669 | -0.893 | -0.542 | -0.756 | -1.2 | 2.97 | 6.79 | 6.81 | 5.3 | 7.2 | 5.96 | 5.66 | -0.194 | 0.351 | -0.549 | -0.424 | -0.24 | -0.451 | 1.33
CGAACTAGGTTAAAGGACAGTGAAAGGCGACGTA | -0.0523 | 0.122 | -0.254 | 0.129 | -0.736 | 3.82 | 7.8 | 7.53 | 7.49 | 8.79 | 6.46 | 6.45 | 0.461 | 1.11 | -0.281 | -0.159 | 0.0562 | -0.221 | 1.72
ATATGTAGGTTAGGGTCATTCACAAAGTAGGGAA | 4.56 | 4.43 | 1.56 | 4.7 | 1.64 | 5.7 | 7.65 | 6.7 | 3.97 | 6.22 | 6.56 | 6.82 | 1.75 | 2.3 | 4.57 | 2.17 | 4.83 | 2.07 | 3.49
ATATGTAGGTTAGGGTCACTCAGAAAGTAGGGAA | 4.33 | 3.26 | 0.67 | 3.89 | 1.47 | 5.51 | 7.42 | 6.49 | 3.96 | 6.11 | 6.7 | 6.76 | 1.93 | 3.25 | 3.88 | 1.5 | 4.51 | 1.73 | 3.8
CGAACCAGGTCACCAGGACAGTGAAGAGGTTGGA | 5.33 | 3.4 | 0.19 | 2.53 | -0.432 | 4.96 | 6.6 | 5.66 | 2.44 | 4.73 | 5.49 | 6.38 | 0.103 | 2.28 | 2.81 | 0.0931 | 3.75 | 0.523 | 4.37
CGCACTAGGTCAAAGGACAGTGAAAGGCGACGTA | 4.07 | 2.88 | 0.082 | 1.83 | -0.151 | 5.48 | 10.1 | 8.55 | 8.13 | 8.98 | 7.3 | 8.16 | 0.801 | 0.993 | 1.27 | 0.0363 | 2.25 | 0.165 | 3.84
CGAACTAGGTCACCAGGACAGTGACGAGGTTGGA | 4.27 | 2.44 | -0.221 | 1.53 | -0.75 | 5.17 | 8.62 | 6.98 | 4.41 | 6.34 | 8.26 | 8.82 | 1.73 | 1.63 | 1.66 | -0.0254 | 2.69 | 0.339 | 4.38
CGAACTAGGTCACCAGGACGGTGAAGAGGTTGGA | 3.75 | 2.3 | -0.206 | 1.19 | -0.86 | 5.23 | 8.37 | 6.93 | 4.31 | 6.43 | 7.98 | 8.73 | 2.21 | 2.07 | 1.18 | -0.299 | 2.21 | -0.518 | 4.26
CGAACTAGGTCATCAGGACAGTGAAGAGGTTGGA | 4.1 | 2.56 | 0.124 | 1.44 | -0.279 | 5 | 7.71 | 6.43 | 4.15 | 5.72 | 7.93 | 8.18 | 0.121 | 1.34 | 1.32 | 0.123 | 2.27 | 0.72 | 3.9
